# Reference: PubChem BioAssay
# Values joined by “and” are separate entries in the source; they are usually repeats but may differ in a detail not shown here. Identical values can stand only once. Active and inactive are the calls of the source.
# Key:
# [1] = binders of probe aFSTL3 on microarray, primary screen, stem cell growth factor project, biochemical, small-molecule microarray, fluorescence 635/667 (AID 1064); settings: higher = more signal;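 note: measures binding of the biotinylated anti-FSTL3 antibody to printed compounds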
# [2] = binders from COS7 lysate, DM2A8 probe, primary screen, torsin A project, cell lysate, small-molecule microarray, fluorescence 635/667 (AID 1065); settings: higher = more signal, COS7 lysate expressing mutant human TOR1A
# [3] = binders of probe aFGF2 on microarray, primary screen, stem cell growth factor project, biochemical, small-molecule microarray, fluorescence 635/667 (AID 1067); settings: higher = more signal;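 note: measures binding of biotinylated aFGF2 protein to printed compounds on slides; z-score merges feature fluorescence and signal-to-noise across triplicate slides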
# [4] = binders of probe aFGF10 on microarray, primary screen, stem cell growth factor project, biochemical, small-molecule microarray, fluorescence 635/667 (AID 1071); settings: higher = more signal;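 note: score merges 667 nm spot intensity and signal to noise from triplicate slides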
# [5] = molecular target: Neurogenic locus notch homolog protein 2 (Homo sapiens) (UniProt Q04721); assay: Notch2 binders on small-molecule microarrays, primary screen, biochemical, small-molecule microarray, 635 nm fluorescence, stem cell growth factors (AID 1073); settings: Notch2 binding, higher = more signal
# [6] = molecular target: Pro-neuregulin-1, membrane-bound isoform (Homo sapiens) (UniProt Q02297); assay: NRG1 binders on small-molecule microarrays, primary screen, psychiatric disease protein project, biochemical, small-molecule microarray, fluorescence 635/667 (AID 1075); settings: NRG1 binding, 635 nm fluorescence, higher = more signal;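 note: score combines 667 nm spot fluorescence with signal to noise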
# [7] = tested on: Neuregulin-1 EGF-like domain; assay: binders of neuregulin-1 EGF-like domain, primary screen, biochemical, small-molecule microarray, 635 nm fluorescence (AID 1081); settings: small-molecule microarray binding, higher = more signal;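 note: binding of the protein to compounds printed on small-molecule microarray slides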
# [8] = FRG1 promoter luciferase signal modulators, primary screen, FRG1 inhibition for FSHD, cell-based, C2C12 myotubes, firefly/Renilla luciferase, luminescence (AID 1084); settings: higher = more signal, called active from +8 up or from −8 down
# [9] = binders of probe aFST on microarray, primary screen, stem cell growth factor project, biochemical, small-molecule microarray, fluorescence 635/667 (AID 1086); settings: higher = more signal;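 note: score merges 667 nm fluorescence with signal-to-noise of each printed compound spot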
# [10] = binders of probe aHhip on microarray, primary screen, stem cell growth factor project, biochemical, small-molecule microarray, fluorescence 635/667 (AID 1087); settings: higher = more signal;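 note: score merges spot fluorescence at 667nm with spot signal to noise ratio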
# [11] = tested on: PRMT1 (protein arginine N-methyltransferase 1); assay: PRMT1 binders on small-molecule microarrays, primary screen, biochemical, small-molecule microarray, 635 nm fluorescence (AID 1088); settings: small-molecule microarray binding, higher = more signal;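 note: binding of Prmt1 protein to compounds spotted on small-molecule microarray slides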
# [12] = yeast growth modulation, basal conditions, primary screen, YJM789 clinical isolate, OD600, 24 h (AID 1089);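 note: growth of clinical yeast isolate S. cerevisiae YJM 789 seeded 1000 cells per well; test concentration not given here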; settings: S. cerevisiae YJM789 growth, higher = more signal, called active from +8 up or from −8 down
# [13] = fission yeast growth modulation, primary screen, strain 972, OD600, 24 h, no modulator (AID 1090);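 note: basal condition with compound alone and no growth modifier present; test concentration not given here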; settings: S. pombe 972 growth, higher = more signal, called active from +8 up or from −8 down
# [14] = S. cerevisiae growth modulation with rapamycin, primary screen, strain BY4716, OD600, 96 h (AID 1091); settings: higher = more signal, called active from +8 up or from −8 down; note: test concentration not given here
# [15] = molecular target: Torsin-1A-interacting protein 2 (Homo sapiens) (UniProt Q8NFQ8); assay: LULL1 binders on small-molecule microarray, primary screen, cell lysate, human LULL1 lysate, 635/667 nm fluorescence (AID 1092); settings: hLULL1 lysate binding, 635 nm fluorescence, higher = more signal;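 note: probe is lysate of COS7 cells overexpressing human LULL1; score merges per-feature 667 nm fluorescence with signal-to-noise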
# [16] = E. coli growth modulation, two-sided OD650, primary screen, E. coli filamentation project, strain DRC41, 24 h (AID 1093); settings: OD650, 24 h, higher = more signal, called active from +8 up or from −8 down;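 note: MC1000 strain lacking acrAB efflux and sulA so SOS filamentation is blocked; test concentration not given here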
# [17] = small-molecule microarray binders of probe aLefty2, primary screen, biochemical, biotinylated probe, 635/667 nm fluorescence (AID 1094); settings: higher = more signal;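 note: score merges spot fluorescence near 667 nm with spot signal-to-noise ratio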
# [18] = tested on: Noggin (protein binding on small-molecule microarray); assay: Noggin binders on small-molecule microarray, primary screen, biochemical, 635/667 nm fluorescence (AID 1095); settings: 635 nm fluorescence, higher = more signal;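 note: score merges 667 nm feature fluorescence with signal to noise over triplicate slides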
# [19] = molecular target: Neurogenic locus notch homolog protein 3 (Homo sapiens) (UniProt Q9UM47); assay: NOTCH3 binders on small-molecule microarray, primary screen, biochemical, 635/667 nm fluorescence (AID 1096); settings: NOTCH3 binding, 635 nm fluorescence, higher = more signal
# [20] = small-molecule microarray binders of probe aEGFR, primary screen, biochemical, biotinylated probe, 635/667 nm fluorescence (AID 1097); settings: higher = more signal;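 note: probe is a biotinylated anti-EGFR antibody binding compounds printed on slides; score combines fluorescence near 667 nm and signal to noise of each spot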
# Pro-neuregulin-1, membrane-bound isoform (Homo sapiens), sequence (Q02297 whole entry, looked up, the tested form may be a part, canonical isoform): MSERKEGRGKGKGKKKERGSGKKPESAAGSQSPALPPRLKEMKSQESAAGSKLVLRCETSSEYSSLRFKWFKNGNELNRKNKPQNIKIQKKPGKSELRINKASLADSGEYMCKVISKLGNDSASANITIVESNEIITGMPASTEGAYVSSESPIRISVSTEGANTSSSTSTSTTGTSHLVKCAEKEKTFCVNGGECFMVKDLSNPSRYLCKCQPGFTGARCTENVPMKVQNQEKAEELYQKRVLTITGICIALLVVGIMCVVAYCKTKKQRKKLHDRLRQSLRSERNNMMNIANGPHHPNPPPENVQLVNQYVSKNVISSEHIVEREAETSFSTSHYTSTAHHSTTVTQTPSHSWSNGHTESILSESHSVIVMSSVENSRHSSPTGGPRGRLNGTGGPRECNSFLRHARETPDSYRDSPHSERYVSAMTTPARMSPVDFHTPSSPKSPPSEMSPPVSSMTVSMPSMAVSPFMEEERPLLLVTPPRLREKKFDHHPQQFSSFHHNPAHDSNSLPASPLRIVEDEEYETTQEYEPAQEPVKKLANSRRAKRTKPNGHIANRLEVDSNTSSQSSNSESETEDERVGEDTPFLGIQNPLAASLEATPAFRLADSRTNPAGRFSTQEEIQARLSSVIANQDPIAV
# Torsin-1A-interacting protein 2 (Homo sapiens), sequence (Q8NFQ8 whole entry, looked up): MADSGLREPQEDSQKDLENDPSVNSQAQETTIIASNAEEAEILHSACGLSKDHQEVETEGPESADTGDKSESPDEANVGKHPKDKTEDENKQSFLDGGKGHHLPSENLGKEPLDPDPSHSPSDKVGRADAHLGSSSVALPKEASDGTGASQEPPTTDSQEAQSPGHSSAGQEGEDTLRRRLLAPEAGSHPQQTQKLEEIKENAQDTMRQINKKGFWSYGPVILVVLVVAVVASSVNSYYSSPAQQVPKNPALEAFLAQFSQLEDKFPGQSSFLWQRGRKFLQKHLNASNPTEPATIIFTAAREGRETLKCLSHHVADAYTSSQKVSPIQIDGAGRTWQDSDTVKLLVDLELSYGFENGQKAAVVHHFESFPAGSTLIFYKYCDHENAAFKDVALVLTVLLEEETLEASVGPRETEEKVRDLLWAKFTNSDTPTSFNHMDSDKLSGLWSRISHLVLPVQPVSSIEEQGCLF
# Neurogenic locus notch homolog protein 2 (Homo sapiens), sequence (Q04721 whole entry, looked up, canonical isoform): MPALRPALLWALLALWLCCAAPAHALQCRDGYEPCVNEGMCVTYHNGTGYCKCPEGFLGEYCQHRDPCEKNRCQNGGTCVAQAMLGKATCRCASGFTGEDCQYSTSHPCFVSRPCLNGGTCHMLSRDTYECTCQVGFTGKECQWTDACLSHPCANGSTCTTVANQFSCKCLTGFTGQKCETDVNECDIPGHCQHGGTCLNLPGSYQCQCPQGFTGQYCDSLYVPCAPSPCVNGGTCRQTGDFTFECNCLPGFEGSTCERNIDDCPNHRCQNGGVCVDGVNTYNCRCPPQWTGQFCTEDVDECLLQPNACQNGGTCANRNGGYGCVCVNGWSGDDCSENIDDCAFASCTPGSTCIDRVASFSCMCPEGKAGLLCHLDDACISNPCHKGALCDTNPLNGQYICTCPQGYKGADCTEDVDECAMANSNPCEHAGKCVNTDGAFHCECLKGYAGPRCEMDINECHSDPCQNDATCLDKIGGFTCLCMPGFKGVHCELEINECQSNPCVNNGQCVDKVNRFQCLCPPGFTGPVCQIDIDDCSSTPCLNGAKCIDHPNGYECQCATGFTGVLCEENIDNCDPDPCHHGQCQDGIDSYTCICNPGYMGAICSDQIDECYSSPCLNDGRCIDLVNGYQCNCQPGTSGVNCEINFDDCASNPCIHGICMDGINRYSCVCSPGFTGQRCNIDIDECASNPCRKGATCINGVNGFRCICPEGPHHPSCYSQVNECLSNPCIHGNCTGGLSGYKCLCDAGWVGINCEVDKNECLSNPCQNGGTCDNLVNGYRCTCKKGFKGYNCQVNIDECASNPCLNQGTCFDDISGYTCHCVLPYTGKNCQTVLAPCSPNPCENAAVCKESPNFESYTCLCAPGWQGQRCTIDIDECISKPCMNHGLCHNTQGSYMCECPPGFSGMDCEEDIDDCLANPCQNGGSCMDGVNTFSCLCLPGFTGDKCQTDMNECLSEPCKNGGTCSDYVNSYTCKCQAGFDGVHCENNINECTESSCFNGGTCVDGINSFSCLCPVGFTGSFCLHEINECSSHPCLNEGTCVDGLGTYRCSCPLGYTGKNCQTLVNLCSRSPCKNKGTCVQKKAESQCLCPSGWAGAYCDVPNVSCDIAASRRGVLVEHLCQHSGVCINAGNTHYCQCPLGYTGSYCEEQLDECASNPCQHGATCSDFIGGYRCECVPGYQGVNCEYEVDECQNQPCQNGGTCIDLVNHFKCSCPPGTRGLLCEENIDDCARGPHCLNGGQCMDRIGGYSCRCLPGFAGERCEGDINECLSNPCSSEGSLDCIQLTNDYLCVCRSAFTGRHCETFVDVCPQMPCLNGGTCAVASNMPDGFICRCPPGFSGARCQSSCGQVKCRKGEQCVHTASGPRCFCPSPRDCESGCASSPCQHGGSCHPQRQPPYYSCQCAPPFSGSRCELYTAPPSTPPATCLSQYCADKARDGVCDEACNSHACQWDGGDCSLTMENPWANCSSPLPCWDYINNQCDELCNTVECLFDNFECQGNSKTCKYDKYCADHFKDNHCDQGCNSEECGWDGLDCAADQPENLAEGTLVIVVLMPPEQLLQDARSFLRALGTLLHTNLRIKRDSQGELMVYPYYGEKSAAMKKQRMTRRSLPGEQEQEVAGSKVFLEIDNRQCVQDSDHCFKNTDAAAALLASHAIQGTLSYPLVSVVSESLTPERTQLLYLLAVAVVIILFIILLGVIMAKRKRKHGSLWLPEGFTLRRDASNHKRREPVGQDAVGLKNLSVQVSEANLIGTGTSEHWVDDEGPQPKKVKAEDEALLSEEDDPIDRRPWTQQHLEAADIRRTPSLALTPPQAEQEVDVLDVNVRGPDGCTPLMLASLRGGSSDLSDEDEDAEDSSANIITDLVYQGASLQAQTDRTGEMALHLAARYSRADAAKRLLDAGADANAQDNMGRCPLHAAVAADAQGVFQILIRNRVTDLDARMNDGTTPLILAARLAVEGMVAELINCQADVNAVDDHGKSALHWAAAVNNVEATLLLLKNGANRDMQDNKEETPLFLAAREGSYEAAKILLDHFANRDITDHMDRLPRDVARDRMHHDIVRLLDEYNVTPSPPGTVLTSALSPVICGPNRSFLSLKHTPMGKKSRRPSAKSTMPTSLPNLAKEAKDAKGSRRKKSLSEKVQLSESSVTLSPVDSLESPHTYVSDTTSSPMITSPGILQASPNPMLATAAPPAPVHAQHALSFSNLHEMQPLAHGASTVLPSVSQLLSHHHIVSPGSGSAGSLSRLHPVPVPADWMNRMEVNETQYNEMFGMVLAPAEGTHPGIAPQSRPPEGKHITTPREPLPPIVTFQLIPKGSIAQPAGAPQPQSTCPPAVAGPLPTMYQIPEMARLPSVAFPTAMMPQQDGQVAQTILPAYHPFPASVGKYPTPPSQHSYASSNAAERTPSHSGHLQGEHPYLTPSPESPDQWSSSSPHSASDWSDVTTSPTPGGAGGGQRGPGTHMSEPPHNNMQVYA
Compound,composite z-score [1],composite z-score [2],composite z-score [3],composite z-score [4],composite z-score [5],composite z-score [6],composite z-score [7],z-score [8],composite z-score [9],composite z-score [10],composite z-score [11],z-score [12],z-score [13],z-score [14],composite z-score [15],z-score [16],composite z-score [17],composite z-score [18],composite z-score [19],composite z-score [20]
C=CC[C@@H](O)c1ccc(O)c2ccccc12,0.16 and -0.247,0.571 and 0.234,-0.0422 and -0.0676,0.184 and 0.262,0.116 and 0.328,0.66 and 0.282,1.18 and 1.26,0.0604 (inactive) and 1.27 (inactive),0.42 and 0.0926,0.72 and -0.0237,1.57 and 1.49,-22 (active) and -23.3 (active),-20 (active) and -20.4 (active),6.56 (inactive) and 5.68 (inactive),1.01 and 0.0783,1.92 (inactive) and 0.416 (inactive),-0.0511 and -0.0812,1.1 and 0.869,1.11 and 1.1,0.0153 and -0.0531
C[C@@H]1CC[C@H]2C(=O)O[C@H](CN=[N+]=[N-])CN2[C@H]1c1ccc(Br)cc1,-0.0927 and -0.0564,0.622 and 0.269,-0.158 and -0.187,-0.12 and -0.336,-0.321 and -0.635,-0.198 and 0.292,-0.238 and -0.279,-0.492 (inactive) and -0.161 (inactive),0.3 and -0.405,-0.0657 and -0.0618,0.692 and 0.323,-0.471 (inactive) and 0.113 (inactive),-16.7 (active) and -14.3 (active),-2.15 (inactive) and -0.441 (inactive),0.359 and -0.0523,-0.548 (inactive) and 0.433 (inactive),-0.245 and -0.0174,0.366 and 0.115,-0.105 and -1.06,0.0172 and -0.252
CC(C)=NO[C@@H](C)c1cc(-c2c(C)cc(C)cc2C)no1,1.18,-0.146,-0.135,0.0794,-0.243,-0.0227,-0.304,0.122 (inactive),-0.163,0.0854,-0.389,-0.166 (inactive),-3.55 (inactive),-0.0423 (inactive),0.168,-0.272 (inactive),-0.122,0.412,-0.434,-0.101
C[C@@H](c1ccccc1)N1C(=O)[C@H]2[C@H]3[C@H](O)[C@H](O)CC(=O)[C@@H]3CC[C@H]2C1=O,-0.289,0.118,-0.0193,0.534,0.694,-0.0676,0.603,-1.06 (inactive),0.435,-0.0672,0.745,-2.24 (inactive),-0.971 (inactive),-0.727 (inactive),0.775,-0.46 (inactive),-0.0978,0.798,0.82,0.596
C=CCN(CCCCC)C(=O)C(c1cccs1)N(CCOCCO)C(=O)/C=C\C(=O)O (stereo not given),-0.192 and 0.0796,0.185 and -1.07,-0.157 and -0.113,-1.26 and -0.317,-1.84 and -1.41,-0.661 and -0.969,-0.196 and -0.609,0.874 (inactive) and 1.45 (inactive),-1.48 and -0.675,-0.0922 and -0.41,-0.718 and -0.737,-1.32 (inactive) and -1.53 (inactive),-0.464 (inactive) and -0.606 (inactive),-0.289 (inactive) and -0.433 (inactive),-0.93 and -0.573,0.986 (inactive) and 1.18 (inactive),-0.0977 and -0.0831,-1.24 and -1.19,-1.09 and -1.06,-0.231 and -0.324
